This is an account of results in PubChem BioAssay (NCI).

Molecules are shown by their SMILES. The panel holds about 83,000 compounds, 20% with a hit somewhere; the sample as a whole holds those more often.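 Note: values are percent growth. 100 is the growth of untreated cells, values between 100 and 0 indicate rising inhibition; between -100 and 0 indicates cell death.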 Unmarked numbers belong to inactive results. Calls of active or inactive are those of the source. Rule for the calls: active = growth percent below 10; inactive = the rest.

Among the test systems are NCI-H23 lung; NCI-H226 lung; HOP-62 NSCLC; NCI-H460 lung; HOP-92 NSCLC; NCI-H522 lung; A549/ATCC NSCLC; 786-0 renal; DU-145 prostate; K-562 leukemia; MALME-3M melanoma; MDA-MB-231 breast; RXF 393 renal; SF-268 CNS; SF-295 CNS; SF-539 CNS; UACC-257 melanoma; M14 melanoma; COLO 205 colon; NCI-H322M lung.
What all share (test): NCI-60 one-dose screen, 48 h (100 = growth as untreated, 0 = no growth, -100 = all killed)
Holding throughout (settings): 10 µM unless noted

As to `O=C1C=CC(=O)N1c1cc(Cl)c(Cl)cc1Cl`, the growth was 100% in the experiment on NCI-H23 lung; 100% with NCI-H226 lung; 100% with HOP-62 NSCLC; 107% with NCI-H460 lung; 107% in the experiment with HOP-92 NSCLC; 84.4% with NCI-H522 lung. Moreover, the growth with A549/ATCC NSCLC is 103%; in the experiment with 786-0 renal it was 96%; in the experiment with DU-145 prostate, 109%; in the experiment with K-562 leukemia it was 93.9%; in the experiment with MALME-3M melanoma it was 96.6%; in the experiment with MDA-MB-231 breast it was 120%. The growth is 106% in the experiment with RXF 393 renal; 102% in the experiment on SF-268 CNS; 97.5% in the experiment on SF-295 CNS; 109% in the experiment with SF-539 CNS; 101% in the experiment on UACC-257 melanoma; 103% in the experiment on M14 melanoma.
For `COc1cc([C@@H]2c3cc4c(cc3[C@H](OC3OC5COC(c6ccccc6)OC5C(O)C3O)[C@H]3COC(=O)[C@H]23)OCO4)cc(OC)c1OC` (some centres not stated), the growth in the experiment on NCI-H23 lung is 22.4%; with NCI-H226 lung, 75.9%; in the experiment on HOP-62 NSCLC, 29.6%; in the experiment on NCI-H460 lung, 20.8%; with HOP-92 NSCLC, 37.7%; with NCI-H522 lung it was 17.5%. Also, the growth was 64.8% with A549/ATCC NSCLC; 64% in the experiment with 786-0 renal; -77.6% (active) in the experiment on COLO 205 colon; 57% in the experiment with DU-145 prostate; 15.9% in the experiment with K-562 leukemia; 66.3% in the experiment on MDA-MB-231 breast. Further, the growth is 65.7% with RXF 393 renal; 29.3% with SF-268 CNS; 35.8% in the experiment with SF-295 CNS; 19.4% with SF-539 CNS; 57.5% in the experiment on UACC-257 melanoma; 33.2% in the experiment with M14 melanoma.
With `CC(C)N=C(N)/N=C(\N)Nc1ccc2ccc3ccccc3c2c1`, the growth in the experiment with NCI-H23 lung was -88.1% (active); in the experiment on NCI-H226 lung it was -67.6% (active); in the experiment on HOP-62 NSCLC, -84.5% (active); in the experiment with NCI-H460 lung, -58.1% (active); in the experiment with HOP-92 NSCLC, -68.6% (active); in the experiment on NCI-H522 lung, -84.8% (active). Moreover, the growth with A549/ATCC NSCLC is -65.2% (active); in the experiment with 786-0 renal, -70.1% (active); with COLO 205 colon, -92% (active); in the experiment on DU-145 prostate, -89.5% (active); with K-562 leukemia, -42.3% (active); in the experiment on MALME-3M melanoma, -89.6% (active). For the same molecule, the growth in the experiment with RXF 393 renal is -89.7% (active); in the experiment on SF-268 CNS it was -64.7% (active); in the experiment with SF-295 CNS it was -89.1% (active); in the experiment with SF-539 CNS, -98.9% (active); in the experiment with UACC-257 melanoma, -79.1% (active); with M14 melanoma it was -76.8% (active).
`CCc1cccc(CC)c1N1C(=O)C=CC1=O`: the growth in the experiment with NCI-H23 lung is 108%; in the experiment on NCI-H226 lung, 117%; in the experiment on NCI-H322M lung it was 95.3%; in the experiment with NCI-H460 lung, 96.1%; with NCI-H522 lung it was 91.6%; with A549/ATCC NSCLC it was 71.9%. Further, the growth was 82.5% with 786-0 renal; 75.8% with COLO 205 colon; 112% in the experiment with DU-145 prostate; 23.8% in the experiment with K-562 leukemia; 121% in the experiment on MALME-3M melanoma; 132% in the experiment on MDA-MB-231 breast. Moreover, the growth was 97.6% in the experiment on SF-268 CNS; 106% in the experiment on SF-295 CNS; 107% in the experiment on SF-539 CNS; 81.6% in the experiment on UACC-257 melanoma; 86.6% in the experiment with M14 melanoma.
For `Cc1ccc(NC2=CC(=O)C(=O)c3ccccc32)cc1`, the growth with NCI-H23 lung is -31.2% (active); with NCI-H226 lung, -67.9% (active); in the experiment on HOP-62 NSCLC it was -86.2% (active); in the experiment on NCI-H460 lung it was 5.26% (active); in the experiment with NCI-H522 lung, 18.8%; with A549/ATCC NSCLC it was -36.5% (active). The growth is 34.8% in the experiment with 786-0 renal; -68.5% (active) in the experiment on COLO 205 colon; -65.1% (active) in the experiment on DU-145 prostate; 16.4% in the experiment on K-562 leukemia; -76.5% (active) with MALME-3M melanoma; 49% with MDA-MB-231 breast. The growth in the experiment with RXF 393 renal was 44.1%; in the experiment with SF-268 CNS, 41%; in the experiment with SF-295 CNS, -22.9% (active); in the experiment with SF-539 CNS it was -20.4% (active); with UACC-257 melanoma, -46.2% (active); in the experiment with M14 melanoma, -63.5% (active).
As to `Cc1c(O)ccc(SC#N)c1C`, the growth with NCI-H23 lung was 98%; in the experiment with NCI-H226 lung, 109%; in the experiment on NCI-H322M lung, 117%; in the experiment on NCI-H460 lung, 99.5%; in the experiment on HOP-92 NSCLC it was 92.2%; in the experiment with A549/ATCC NSCLC, 108%. The growth was 96.9% in the experiment on COLO 205 colon; 115% with DU-145 prostate; 104% in the experiment on K-562 leukemia; 129% in the experiment with MALME-3M melanoma; 84.9% with MDA-MB-231 breast; 112% in the experiment with RXF 393 renal. Further, the growth in the experiment with SF-268 CNS was 87.1%; in the experiment on SF-295 CNS it was 129%; in the experiment on SF-539 CNS, 94.2%; in the experiment with UACC-257 melanoma it was 107%; with M14 melanoma it was 97.4%.
As for `CCOC(=O)C1=C(C(=O)c2ccccc2)C(c2cccc([N+](=O)[O-])c2)C(C(=O)c2ccccc2)=C(C(=O)OCC)N1`, the growth in the experiment with NCI-H23 lung was 86.3%; in the experiment with NCI-H226 lung, 84.9%; in the experiment on NCI-H322M lung, 94.1%; with HOP-92 NSCLC, 85.6%; in the experiment on NCI-H522 lung, 83.5%; with A549/ATCC NSCLC, 95.3%. The growth in the experiment on 786-0 renal was 93.9%; in the experiment on COLO 205 colon it was 114%; in the experiment with DU-145 prostate, 97%; in the experiment with K-562 leukemia, 21.5%; with MALME-3M melanoma it was 93.1%; in the experiment on RXF 393 renal it was 79.3%. Further, the growth in the experiment on SF-268 CNS is 93.9%; in the experiment with SF-295 CNS, 90.2%; in the experiment with SF-539 CNS, 95.7%; with UACC-257 melanoma, 105%; in the experiment on M14 melanoma it was 89.9%.
Take `O/N=C1\c2ccccc2-c2ccc(F)cc21`: the growth in the experiment on NCI-H23 lung is 99.4%; with NCI-H226 lung it was 82.5%; in the experiment with HOP-62 NSCLC, 95.9%; in the experiment with NCI-H460 lung, 98.9%; in the experiment with HOP-92 NSCLC it was 94.7%; in the experiment on NCI-H522 lung it was 100%. Moreover, the growth with A549/ATCC NSCLC is 100%; in the experiment on 786-0 renal it was 104%; in the experiment with COLO 205 colon, 73.7%; in the experiment with K-562 leukemia, 99.1%; in the experiment with MALME-3M melanoma it was 114%; with MDA-MB-231 breast it was 88.2%. The growth in the experiment on RXF 393 renal is 111%; in the experiment with SF-295 CNS it was 117%; in the experiment on SF-539 CNS, 97%; in the experiment with UACC-257 melanoma it was 110%; in the experiment with M14 melanoma it was 107%.
As to `Cn1c(-c2ccccc2)c(/C=C/C2=[N+](C)c3ccccc3C2(C)C)c2ccccc21`, the growth in the experiment on NCI-H23 lung was 7.45% (active); with NCI-H226 lung it was 13.5%; with NCI-H322M lung, 50.3%; with NCI-H460 lung, 2.46% (active); in the experiment on NCI-H522 lung it was -28.6% (active); in the experiment on A549/ATCC NSCLC it was 6.27% (active). In addition, the growth with 786-0 renal is 24.2%; with COLO 205 colon, -83.9% (active); in the experiment with DU-145 prostate it was 20.2%; with K-562 leukemia, 6.23% (active); in the experiment with MALME-3M melanoma, -6.21% (active); in the experiment on MDA-MB-231 breast, 15.6%. Besides, the growth in the experiment on RXF 393 renal was 35.2%; in the experiment with SF-268 CNS, 18%; in the experiment with SF-295 CNS it was 11.8%; in the experiment with SF-539 CNS it was 11.9%; in the experiment with UACC-257 melanoma, -51.5% (active).
